The results in this text go back to the supplement of paper PMC6555819.

The test concerns RARb:RXRa (NR concentration 270 nM, RXRa partner concentration 90 nM). Nature of the test: PBM binding z-score (relative to random genomic background probes); higher = stronger binding; sequences stand for … in GC…GCGATTGACAGCGTAGAATGAAGG
The method, boiled down: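 Binding buffer was PBS pH 7.4 with 2% milk, 0.02% Triton X-100, 1 mM DTT, 0.2 mg/mL BSA and 0.4 mg/ml salmon testes DNA. In it, ligand-free nuclear receptor dimers were incubated 1 h on custom Agilent 4×180K protein-binding microarrays carrying double-stranded probes. Antibodies against each partner (one per run) detected binding, and z-scores were calculated against random background probes after regression normalization of scanned fluorescence.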
Turning to TCTAGCAGGCCAGAGGGTCACACAAGAGGTACGG, the PBM binding z-score worked out at 2.62.
As for AGTCAAAGTTCACTTGGTAACGTAAGATTCAGCT, the PBM binding z-score is 4.58.
Sequence CCGACTGGGGCAGAAAGGTTACCATGCCATCCGG returned a PBM binding z-score of 2.
In the case of GCTCGGAGGACACGGTCAGAGCTTTGTCCGTAGA, the PBM binding z-score turned out to be 2.09.
Turning to CCTATTAGTTGACCATAAGGTCAACCGAAGCTCG, the PBM binding z-score came out at 3.72.
AGTCAAAGCTCATCTAGGTAACGTAAGATATGCT registered a PBM binding z-score of -0.0836.
The sequence TCTAGTTGGTCACGAAGGTCACACACGACGGGTA yielded a PBM binding z-score of 4.01.
With TCAGATAGGTAATACAGGTGAAAGTCGGCATCTA, the PBM binding z-score stood at 0.567.
The value for CAGCCTAGGTCGGGGCCAGTATAGGAGGAACGTT was 1.02; that for CGAACTAGATCAAGGACAGTGAATCTCCGCACGC was 0.0814.
The value for CGTCCAAGGTCAAGGTCAGCGAAAGAGACTCGAA was 5.52.
In the case of CAGCCTAGGTCAAGGCCAGTATAGGAGGAACGTT, the PBM binding z-score is 4.07.
As to ATACCAAGGTGATCGTGAGGTGGTTGATACTAAC, the PBM binding z-score turned out to be 0.774.
Consider CAAACTAGGTCGCAGAGGTCAAAGTCCGTGCGTA, for which the PBM binding z-score amounted to 4.5.
Regarding ATCTCTAAGTAAGACTCAGTTCAGTGAAGAACGC, the PBM binding z-score amounted to 0.15.
With CGTCAAAGTTCAACTAAGGTAACGGAAAGCACGC, the PBM binding z-score turned out to be 5.45.
The value for TCTTGTAGATTAAAGGTTAAGAAAGCCGAAGCCT was 1.53.
As for TCGTATAGGTAAAGGTGAAAGTCGAACGATATGA, the PBM binding z-score amounted to 2.07.
The value for CCTGCTAGGTCAATGGTCAACTAAAGCAGCTCGC was 3.79.
TCTCGGACGACACGAAGGTCAGAGCTTTCCAGAG registered a PBM binding z-score of 2.8.
AAAGACAGGTGATGAAGGTAACTCAGGCTATCAT yielded a PBM binding z-score of 0.438.
The value for TCTTGTAGTTCAGCAGGTTAAGAAAGCTGGCCAA was 1.76.
With TAGAGTAGGTTAGTCGGGGCATTCAGCCAACATA, the PBM binding z-score came to 1.1.
CGTCCAAGGTCAGAGAGGTAAGTGAATGCCGAGT: the PBM binding z-score was 4.67.
The value for CCGACTGTGGCAAAGGTTACCATACTCAGTACGA was 1.9; that for CAGCCGAGGTCAGGGCCAGTATAGGAGGAACGTT was 4.81; that for CCAACTAGGTCAAGGTCAAAGTCGGTTTGTGCCA was 5.3.
The value for CCTAGCAGGCCCATCTGGGTCACTCAAGGCTTGA was 0.978; that for CATCAAAGTTCAACTAAGGTAACGTAAAGCACGC was 5.37; that for ACTAGCTGGTCAGCTGAGGTCACACACAATTCGG was 3.69.
TCTTGTAGATCAACAGGAGGTTGAGAAAGATCGA registered a PBM binding z-score of -0.147.
In the case of CTACCAAGGTGAACAAGGTCGTGGATTACTATTC, the PBM binding z-score came out at 2.45.
The value for ACTCGGAGGACAAAGGTCAGAGCTACGCCAGTGA was 4.44; that for TCTTGTAGATCAATAGAGTTTAAGAAAGTGCGCT was 0.375.
On to TAGCCCAGGTCATGCGGGCCAGTATAGTGTCGGC, for which the PBM binding z-score is 3.74.
The value for AGAACAAGGGCAATGAGTTGATAGCACGGGTGGC was 2.2.
Sequence CCTACTGGGCCACGAAAGGTCATTGAATCAGTGA returned a PBM binding z-score of 4.03.
The value for GCTTGTTGATCAAGGTTAAGAAAGACTAAGCTAA was 0.66.
For the sequence CCTACTGGGCCAAGGACATTGATCAGTCAAAGCA, the PBM binding z-score came out at 0.145.
AGAATGAGGTTATACCTAGATCAGGGAAGAAAGT: the PBM binding z-score came out at 1.19.
